Drawing on PubChem BioAssay (Tox21), this text covers outcome and Potency for 28 compounds.

Assay [1] is described as follows: qHTS assay to identify small molecule antagonists of the glucocorticoid receptor (GR) signaling pathway - cell viability counter screen (AID 720693). Also: nearly all actives have a fitted effect of over 55% in size. On the technique in general: In qHTS, concentration-response curves come from the screen itself.
The nature of assay [2]: qHTS assay for identifying genotoxic compounds that show differential cytotoxicity against isogenic chicken DT40 cell lines with known DNA damage response pathways - wild type cell line (AID 743012). Also: nearly all actives have a fitted effect of over 60% in size. Also: potency is read from the fitted curve at half-maximal effect. An outline of the steps:
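CellTiter-Glo luminescence readout of viability in wild type DT40 cells after 40 h compound exposure at 37 C/5% CO2; 300 cells/well; reagent incubated 30 min at room temperature before reading.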

Assay [3] in a line: qHTS assay for identifying genotoxic compounds that show differential cytotoxicity against isogenic chicken DT40 cell lines with known DNA damage response pathways - Rev3 mutant cell line (AID 743014). Also: nearly all actives have a fitted effect of over 55% in size. Also: potency is read from the fitted curve at half-maximal effect.
Assay [4] is described as follows: qHTS assay for identifying genotoxic compounds that show differential cytotoxicity against isogenic chicken DT40 cell lines with known DNA damage response pathways - Rad54/Ku70 mutant cell line (AID 743015). Also: nearly all actives have a fitted effect of over 60% in size. Also: potency is read from the fitted curve at half-maximal effect.
Assay [5] is described as follows: qHTS assay to identify small molecule antagonists of the androgen receptor (AR) signaling pathway - cell viability counter screen (AID 743033; also: nearly all actives have a fitted effect of over 45% in size).
In assay [6] the target is Androgen receptor (Homo sapiens) (UniProt P10275). Put plainly: qHTS assay to identify small molecule antagonists of the androgen receptor (AR) signaling pathway (AID 743035; active = well fitted inhibition curve with a large enough effect in the signal ratio in the repeat runs, not every such curve was filed as active; the % refers to the signal ratio). The procedure, abridged: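 AR-bla HEK293 reporter cells; 4 h settle at 37C/5% CO2; compound + R1881 agonist, 16 h at 37C; LiveBLAzer B/G FRET substrate 2 h RT; fluorescence intensity read. qHTS format.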

For assay [7] the target is unchanged. Kind of assay: qHTS assay to identify small molecule agonists of the androgen receptor (AR) signaling pathway (AID 743036; active = well fitted activation curve with a large enough effect in the signal ratio in the repeat runs, with a control signal flat, not every such curve was filed as active; the % refers to the signal ratio). The procedure, abridged:
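Screening used 2,000 AR-bla HEK293 cells per well, treated 16 h at 37C with test compounds in DMSO alongside positive and DMSO-only controls; beta-lactamase activity was then read by LiveBLAzer B/G FRET fluorescence after 2 h at room temperature.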

The nature of assay [8]: qHTS assay to identify small molecule antagonists of the androgen receptor (AR) signaling pathway using the MDA cell line - cell viability counter screen (AID 743041; also: nearly all actives have a fitted effect of over 45% in size). An outline of the steps:
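Viability read by CellTiter-Fluor fluorescence in the same wells as the antagonist screen, added after 15.5 h of a 16 h, 37C exposure. Human breast carcinoma MDA-kb2 AR-luc cells, compounds co-dosed with agonist R1881.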

Assay [9] is described as follows: qHTS assay to identify small molecule antagonists of the thyroid receptor (TR) signaling pathway - cell viability counter screen (AID 743064). Also: nearly all actives have a fitted effect of over 50% in size. The procedure, abridged:
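Viability of T3-stimulated (1 nM final) GH3.TRE-Luc cells is measured by CellTiter-Fluor fluorescence after 23.5 h compound exposure at 37 °C plus 30 min reagent incubation.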

Assay [10] has as its target Androgen receptor (Homo sapiens) (UniProt P10275). Put plainly: qHTS assay to identify small molecule agonists of the androgen receptor (AR) signaling pathway using the MDA cell line (AID 743040; also: nearly all actives have a fitted effect of over 20% in size). The procedure, abridged:
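Luciferase agonist assay: 16 h compound exposure at 37C without CO2 in MDA-kb2 AR-luc cells, whose MMTV promoter responds to both AR and GR. Luminescence measured after 30 min room-temperature incubation with ONE-Glo.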

Values without a mark were called inactive. Inconclusive results are not listed. Calls of active or inactive are those of the source. Unless noted, calls follow the shape of the dose curve; as a rule, active = well fitted curve in the direction sought with a large enough effect in the repeat runs; inconclusive = weak or mixed curves; inactive = no such curve, though single readings can be large; an effect the other way counts as inactive or inconclusive.

Chain of Androgen receptor (Homo sapiens) (P10275 whole entry, looked up): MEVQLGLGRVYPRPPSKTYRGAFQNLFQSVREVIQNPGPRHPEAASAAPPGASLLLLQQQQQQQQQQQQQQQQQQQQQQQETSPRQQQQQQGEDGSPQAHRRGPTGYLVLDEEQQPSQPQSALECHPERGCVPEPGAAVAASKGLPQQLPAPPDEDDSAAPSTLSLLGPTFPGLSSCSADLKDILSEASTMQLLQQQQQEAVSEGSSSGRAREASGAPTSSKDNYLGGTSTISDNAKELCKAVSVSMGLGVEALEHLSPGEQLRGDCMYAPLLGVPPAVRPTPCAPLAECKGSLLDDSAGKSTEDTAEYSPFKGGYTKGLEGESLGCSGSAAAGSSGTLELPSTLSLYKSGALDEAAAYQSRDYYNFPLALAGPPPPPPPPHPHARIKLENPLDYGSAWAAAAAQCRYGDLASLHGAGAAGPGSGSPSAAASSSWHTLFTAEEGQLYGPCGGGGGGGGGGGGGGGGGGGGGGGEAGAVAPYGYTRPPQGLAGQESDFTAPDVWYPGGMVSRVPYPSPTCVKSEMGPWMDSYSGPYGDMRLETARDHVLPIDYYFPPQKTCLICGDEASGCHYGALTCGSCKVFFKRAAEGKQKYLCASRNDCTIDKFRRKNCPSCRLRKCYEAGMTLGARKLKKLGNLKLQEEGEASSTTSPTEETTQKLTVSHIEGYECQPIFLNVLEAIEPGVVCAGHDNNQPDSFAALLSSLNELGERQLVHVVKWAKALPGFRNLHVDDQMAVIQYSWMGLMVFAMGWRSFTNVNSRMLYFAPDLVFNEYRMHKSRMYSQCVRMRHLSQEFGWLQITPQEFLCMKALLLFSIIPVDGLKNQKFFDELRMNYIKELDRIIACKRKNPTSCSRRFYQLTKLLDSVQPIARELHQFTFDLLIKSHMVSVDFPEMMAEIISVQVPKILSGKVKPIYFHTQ

As for `C/C(Cl)=C/CCl`, the outcome in [1], in assay [5], in assay [6], in [7] and in [8] was inactive. In addition, the Potency entry in [2], in assay [3], in assay [4] and in assay [9] was “inactive” each time.

Consider `CCCCCCCCC1CO1` (stereo not given), for which the call in assay [1], in assay [5], in assay [6], in assay [7], in assay [10] and in [8] was inactive. Further, the Potency result in assay [2], in assay [3], in [4] and in assay [9] was “inactive” throughout.

Consider `CN(C)CCc1c[nH]c2ccc(C[C@H]3COC(=O)N3)cc12`, for which the compound was classed as inactive in [1], in assay [5] and in assay [8]. The Potency entry in assay [2], in assay [3] and in assay [4] was “inactive” throughout.

Regarding `CCc1ccc(CC)cc1`, the call in assay [1], in assay [5] and in assay [8] was inactive. The Potency result in [2], in assay [3] and in assay [4] was “inactive” throughout.

Turning to `NC(=O)CC[C@@H](N)C(=O)O`, the result in assay [1], in [5] and in assay [8] was inactive. Also, the Potency entry in assay [2], in assay [3] and in [4] was “inactive” throughout.

Turning to `CC(C)OC(=O)C(C(=O)OC(C)C)=C1SC=CS1`, the outcome in [1], in assay [5], in assay [7], in assay [10] and in assay [8] was inactive. Further, the Potency in assay [2] was 23.7 µM (active); in assay [3] it was 26.6 µM (active); in assay [4], 23.7 µM (active).

Take `CC(CC(=O)Cl)CC(C)(C)C` (stereo not given): the call in [1], in assay [5] and in assay [8] was inactive. Also, the Potency entry in assay [2], in assay [3] and in [4] was “inactive” in each case.

Regarding `CC/C=C\CCOC(=O)c1ccccc1`, the compound was called inactive in assay [1], in [5], in assay [7], in [10] and in [8]. Moreover, the Potency result in [2], in assay [3] and in [4] was “inactive” in each case.

As to `Nc1cc(S(=O)(=O)O)ccc1O`, the call in assay [1], in assay [5], in assay [6], in assay [7], in assay [10] and in assay [8] was inactive. Further, the Potency entry in assay [2], in assay [3], in assay [4] and in assay [9] was “inactive” each time.

For the compound `CC(C)(C)C(=O)NCCCC(=O)O`, the compound was classed as inactive in assay [1], in [5] and in assay [8]. Also, the Potency result in assay [2], in assay [3] and in assay [4] was “inactive” throughout.

Consider `C=CCN1CCc2nc(N)sc2CC1`, for which the compound was classed as inactive in assay [1], in assay [5], in assay [6], in assay [7], in assay [10] and in assay [8]. Also, the Potency entry in assay [2], in [3] and in [4] was “inactive” each time.

Take `Clc1cc(Cl)c(Cl)c(Cl)c1Cl`: the compound was called inactive in assay [1], in assay [5] and in [8]. For the same compound, the Potency result in [2], in [3] and in assay [4] was “inactive” each time.

With `CCCCc1ccc(Cl)cc1`, the outcome in [1], in assay [5] and in assay [8] was inactive. The Potency entry in [2], in assay [3] and in assay [4] was “inactive” each time.

`O=C(O)Cc1c(Cl)ccc(Cl)c1Cl`: the call in [1], in assay [5] and in [8] was inactive. In addition, the Potency entry in assay [2], in assay [3] and in assay [4] was “inactive” in each case.

For `Cc1ccc(N)nc1`, the result in assay [1], in assay [5], in assay [6], in [7], in [10] and in assay [8] was inactive. Also, the Potency result in assay [2], in [3], in assay [4] and in assay [9] was “inactive” in each case.

Regarding `N[C@H]1C(O)O[C@H](CO)[C@@H](O)[C@@H]1O` (stereo not given in full), the call in assay [1], in assay [5], in assay [6], in assay [7], in assay [10] and in assay [8] was inactive. Further, the Potency entry in [2], in assay [3] and in [4] was “inactive” each time.

As for `C=C(C)C(=O)OCCCC`, the compound was classed as inactive in assay [1], in assay [5], in assay [6] and in assay [8]. In addition, the Potency entry in [2], in assay [3], in assay [4] and in assay [9] was “inactive” each time.

As for `NCC1CCC(C(=O)Oc2ccc(CCC(=O)O)cc2)CC1` (stereo not given), the compound was classed as inactive in assay [1], in assay [5] and in assay [8]. Moreover, the Potency entry in assay [2], in [3] and in [4] was “inactive” in each case.

As to `CC(O)CCCCn1c(=O)c2c(ncn2C)n(C)c1=O` (stereo not given), the compound was classed as inactive in [1], in [5] and in [8]. The Potency result in assay [2], in assay [3] and in assay [4] was “inactive” in each case.

Take `CC(=O)OC1CCC(C(C)(C)C)CC1` (stereo not given): the compound was called inactive in assay [1], in assay [5], in assay [6], in assay [7], in [10] and in assay [8]. Moreover, the Potency result in assay [2], in assay [3] and in assay [4] was “inactive” throughout.

With `CC(O)C(CO)C(C)O` (stereo not given), the result in [1], in assay [5], in assay [6], in assay [7], in assay [10] and in assay [8] was inactive. In addition, the Potency result in [2], in [3], in assay [4] and in [9] was “inactive” in each case.

`Cc1ccc(O)c([N+](=O)[O-])c1`: the result in [1], in assay [5] and in [8] was inactive. Moreover, the Potency result in assay [2], in [3] and in assay [4] was “inactive” each time.

Consider `COc1cc(OC)cc(OC)c1`, for which the compound was classed as inactive in assay [1], in assay [5], in [6], in assay [7], in assay [10] and in [8]. The Potency entry in assay [2], in [3], in assay [4] and in [9] was “inactive” in each case.

For the compound `CCCc1ccc(O)c(OC)c1`, the call in assay [1], in assay [5] and in [8] was inactive. For the same compound, the Potency entry in [2], in [3] and in assay [4] was “inactive” each time.

Regarding `N#Cc1ccccc1C#N`, the call in [1], in assay [5], in [6], in assay [7], in [10] and in assay [8] was inactive. The Potency result in assay [2], in assay [3], in assay [4] and in assay [9] was “inactive” in each case.

For the compound `NNC(=O)OCc1ccccc1`, the call in assay [1], in assay [5], in assay [6], in assay [7], in [10] and in [8] was inactive. In addition, the Potency entry in assay [2], in [3], in assay [4] and in [9] was “inactive” throughout.

For `CN1CCN(C(=O)C2CCCCC2)CC1`, the outcome in [1], in [5] and in assay [8] was inactive. Further, the Potency entry in [2], in [3] and in assay [4] was “inactive” throughout.

Take `O=C(O)CCCCCCCCCC(=O)O`: the result in [1], in [5], in [10] and in assay [8] was inactive. The results for the Potency in assay [2], in assay [3] and in [4] were 30.6 µM (active), 34.4 µM (active) and 27.3 µM (active), respectively.
